High-throughput results from PubChem BioAssay.
ALOX12 inh: blocks human arachidonate 12S-lipoxygenase | P18054 | hit rate 1.1% among 580,000 | purified 12hLO, xylenol orange hydroperoxide absorbance | Potency, µM (doses to about 108 µM), for inactives: at the highest dose activity change, negative = inhibition, usual class: inhibitors
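Purified human 12hLO at 150 nM in 25 mM Hepes, 0.01% Triton X-100, pH 7.0, preincubated 15 min at room temperature with compound. Reaction started with 40 uM arachidonic acid, 30 min at room temperature. Hydroperoxide measured by Fe-xylenol orange, 573/405 nm absorbance ratio.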
Gal4-VP16 FLuc: counter-screen for ROR gamma inhibitors: Gal4-VP16 reporter. Potency, µM (top dose mostly 53.6 µM), for inactives: at the top dose activity, negative = inhibition, most hits filed as inhibitors. hit rate 3.5% among 310,000. Drosophila S2 Gal4-VP16 UAS-luciferase, luminescence, 20 h. AID 2546;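 further: Gal4-VP16 expression switched on by copper sulfate through the metallothionein promoter; nearly all actives have a fitted effect of over 50% in size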
RORg inh: ROR gamma (mouse) transcription inhibition. P51450. Drosophila S2 Gal4-RORgamma UAS-luciferase reporter, 20 h. Potency, µM (highest dose often 53.6 µM), without a hit: top-dose activity change, negative = inhibition, most hits filed as inhibitors. hit rate 5.4% among 310,000. AID 2551; further: nearly all actives have a fitted effect of over 60% in size
Target sequence (P51450 whole entry, looked up, the tested form may be a part): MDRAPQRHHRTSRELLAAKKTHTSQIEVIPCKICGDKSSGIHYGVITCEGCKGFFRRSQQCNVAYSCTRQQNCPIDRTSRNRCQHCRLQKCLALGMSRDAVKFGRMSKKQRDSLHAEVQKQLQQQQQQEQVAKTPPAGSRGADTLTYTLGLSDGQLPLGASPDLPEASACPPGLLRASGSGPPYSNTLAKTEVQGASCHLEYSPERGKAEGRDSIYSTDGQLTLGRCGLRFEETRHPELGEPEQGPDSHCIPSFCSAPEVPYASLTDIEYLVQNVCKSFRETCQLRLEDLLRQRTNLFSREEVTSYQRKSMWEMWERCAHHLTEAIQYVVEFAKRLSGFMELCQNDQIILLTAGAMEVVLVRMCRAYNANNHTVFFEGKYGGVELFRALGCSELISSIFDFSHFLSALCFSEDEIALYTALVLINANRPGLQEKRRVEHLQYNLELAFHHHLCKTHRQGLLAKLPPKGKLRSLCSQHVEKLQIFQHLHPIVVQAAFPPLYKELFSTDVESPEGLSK
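Stable Schneider cell line, Gal4 DNA-binding domain fused to ROR gamma, UAS-luciferase. Cmpd 1 hr RT → CuSO4 700 uM final → 20 hr RT → luciferase reagent 10 min → luminescence.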
ELG1 repair inh: inhibitors of ELG1-dependent DNA repair in HEK293T cells | AID 504467 | hit rate 2.3% among 330,000 | Potency, µM (highest dose often 46.1 µM), inactives show at the highest dose activity change, negative = inhibition, most hits filed as inhibitors | HEK293T ELG1-luciferase reporter, luminescence, 16 h; DNA damage induced by 5-fluorouridine; further: nearly all actives have a fitted effect of over 55% in size
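HEK293T cells expressing luciferase-tagged ELG1 (2,000/well) received 5-Fluorouridine plus compound or DMSO for 16 hr at 37 °C. Luciferase was read by ONE-Glo luminescence after 30 min at room temperature.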
DT40 TDP1 CPT: DT40-hTDP1 cell growth loss with CPT; AID 686979; hit rate 12% among 420,000; chicken DT40 Tdp1-/-;hTDP1 cells + 20 nM CPT, ATP luminescence, 48 h; Potency, µM (doses to about 46.2 µM), inactives show at the highest dose activity change, negative = growth inhibition, hits mostly inhibitors; further: nearly all actives have a fitted effect of over 55% in size
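Chicken DT40 Tdp1-/- cells stably complemented with human TDP1 were seeded at 400 cells/well in medium containing 20 nM camptothecin, exposed to pin-transferred compounds, and grown at 37 °C for at least 48 hr. Viability was read as ATP luminescence.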
DT40 TDP1 no CPT: qHTS for Inhibitors of human tyrosyl-DNA phosphodiesterase 1 (TDP1): qHTS in cells in absence of CPT; Potency, µM (highest dose often 46.2 µM), without a hit: top-dose activity change, negative = growth inhibition, hits mostly inhibitors; AID 686978, 2013; DT40 Tdp1-/- hTDP1 cells, no CPT, ATP luminescence, 48 h; hit rate 15% among 420,000; further: nearly all actives have a fitted effect of over 55% in size
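Seeded 400 DT40-hTDP1 cells/well (vehicle DMSO, no 20 nM CPT); pinned compounds; ≥48 hr at 37 °C; CellTiter-Glo luminescence as viability measure.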
The depositor's hits bear a star; ? = inconclusive; nt = no result shown; ! = not confirmed by another sample; [ ] = another dose, or the depositor's remark. Sampled rows, rich in hits. Any-hit rate of the full collection: about 15%. The call rests on the fitted dose curve; in most records, active means well fitted curve in the direction sought with a large enough effect; inconclusive means small, poorly fitted or top-dose-only effect, or another doubt; inactive means no such curve, though single readings can be large; an effect the other way counts as inactive or inconclusive. On the % scale 0 is the no-effect control and ±100 the full control effect; potency means the concentration at half of the fitted maximal effect.

SMILES | ALOX12 inh | Gal4-VP16 FLuc | RORg inh | ELG1 repair inh | DT40 TDP1 CPT | DT40 TDP1 no CPT
COc1ccc(C(=O)N2CCC3(CC2)CC(O)CCO3)cc1F (centres undefined) | 27% | nt | nt | nt | nt | nt
CCc1noc([C@@H]2CC(F)(F)CN2C(=O)CCc2c(C)noc2C)n1 | 37% | nt | nt | nt | nt | nt
Cc1ccc(Cn2nc(C)c3cc(C(=O)N4CCN(CC(=O)N5CCCC5)CC4)sc32)cc1 | -6% | nt | nt | nt | nt | nt
CCN(CC(=O)Nc1cccc(OC)c1)C(=O)Cc1nc(-c2ccccc2)oc1C | -7% | nt | nt | nt | nt | nt
Cc1sc(NC(=O)C2=COCCO2)nc1-c1ccc(Cl)cc1 | -17% | nt | nt | ? | ? | 21µM*
Cn1c(-c2ccccc2Br)n[nH]c1=S | ? | nt | nt | nt | -2% | -8%
CCOc1cc(/C=N/NC(=O)Cc2ccc(C(F)(F)F)cc2[N+](=O)[O-])ccc1O | 6% | -2% | -6%[10 µM] | 9% | -14% | -11%
C=C1CCC[C@]2(C)C[C@H]3OC(=O)C(CNC(CC)CO)[C@H]3CC12 (some centres undefined) | 277% | 0% | -20% | 27% | ? | 18µM*
COCCC1(NS(C)(=O)=O)CCN(C(=O)NCC(C)C)CC1 | 20% | nt | nt | nt | nt | nt
O=C(N[C@@H]1COCC[C@@H]1OCc1ccccc1)c1n[nH]c2c1COCC2 | 23% | nt | nt | nt | nt | nt
Cn1ccc2c(N3c4ccccc4CCc4ccccc43)cc3c(c21)C1CCC3C1 (centres undefined) | -50% | nt | nt | nt | 2.3µM* | 5.2µM*
CCCCNC(=O)C[C@@H]1C[C@@]2(C(=O)OC)CCCCC=C2N(CCC2=CCCCC2)C1=O | ? | nt | nt | nt | ? | 18µM*
O=C(Nc1ccn(CCCNC2CCN(Cc3ccccc3)CC2)c(=O)n1)OCc1ccccc1 | -26% | nt | nt | nt | ? | 18µM*
Cn1nc(C(=O)Nc2ccnn2Cc2ccccc2Cl)c2ccccc2c1=O | 22% | nt | nt | nt | nt | nt
Cc1ccc(OCC(=O)OCC(=O)Nc2ccc3c(c2)OCO3)cc1C | 7% | nt | nt | 19% | -9% | -4%
CCN1C(=O)/C(=C\c2ccncc2)SC1=Nc1ccc(C)c(C)c1 | -18% | ? | 11µM* | ? | ? | 16µM*
CCOc1ccc(-c2nc(C#N)c(N3CCN(Cc4ccccc4)CC3)o2)cc1 | 6% | 5% | 28% | ? | ? | 12µM*
COc1ccc(C(=O)Nc2cccc(NC(=O)c3ccc(OC)c(OC)c3)n2)cc1OC | -1% | -1% | ? | 2.9µM* | 8.2µM* | 7.3µM*
Cc1ccc(-c2nnn(CC(=O)N(CC(=O)NC3CCCCC3)c3ccc(F)c(Cl)c3)n2)o1 | 262% | ? | ? | ? | 13µM* | 21µM*
COc1ccc(Cn2c(C3CCN(C(=O)c4ccccc4)CC3)n[nH]c2=O)cc1 | 7% | nt | nt | nt | nt | nt
CCCC(C)NC(=O)CN(c1cccc(OC)c1)S(C)(=O)=O (centres undefined) | 24% | nt | nt | nt | nt | nt
O=C(C1CCCCC1)N(Cc1cccnc1)c1nc2c(F)cc(F)cc2s1 | -43% | nt | nt | nt | 21µM* | 15µM*
COc1ccc(-c2cc3c(nn2)-c2ccccc2C3=O)cc1 | 8% | ? | 2.5µM* | ? | 26µM* | 16µM*
O=C(CCl)N(c1ccccc1)c1ccccc1 | -10% | ? | 14µM* | 21µM* | 2.1µM* | 1.8µM*
Cc1ccc(CN2C(=O)[C@@H]3C[C@@H](O)CN3C3(CN(Cc4ccccc4F)C3)C2=O)o1 | 3%[176 µM] | nt | nt | nt | nt | nt
SMILES | ALOX12 inh | Gal4-VP16 FLuc | RORg inh | ELG1 repair inh | DT40 TDP1 CPT | DT40 TDP1 no CPT
O=C(CCl)N1CCN(S(=O)(=O)c2ccc3c(c2)CCC3)CC1 | 19% | nt | nt | ? | 2.3µM* | 0.65µM*
O=C(Cc1ccc(OC(F)(F)F)cc1)N1CCC([C@@H]2CNC[C@H]2CO)CC1 | -5% | nt | nt | nt | nt | nt
COCC(=O)NC[C@H]1CCN(Cc2cccc(C#N)c2)C[C@H]1N(C)C | 90% | nt | nt | nt | nt | nt
O=C(c1cccc(OC(F)(F)F)c1)N1CCCC1c1nncn1Cc1ccncc1 (centres undefined) | 44% | nt | nt | nt | nt | nt
Cc1oc(-c2ccccc2)nc1CC(=O)Nc1ccccn1 | -17% | nt | nt | nt | nt | nt
CCNC(=S)/N=C(/Nc1ccccc1)Nc1nc(C)cc(C)n1 | ? | 3.2µM* | 0.79µM* | ? | ? | ?
O=Cc1ccnc(-c2ccc(OC(=O)c3ccco3)cc2)n1 | 52% | -4% | -34% | 4% | 5.2µM* | 5.8µM*
O=C(NCCCN1CCc2ccccc2C1)c1ccccc1C(F)(F)F | -17% | nt | nt | nt | nt | nt
COc1ccc(OC)c(/C=N/NC(=O)c2csc3ccccc23)c1 | 5% | 0% | 13µM* | -11% | -22% | ?
CCOC(=O)CSc1nc2ccccc2c(=O)n1CC1CCCC1 | -92% | -12% | 10% | -17% | 10µM* | 15µM*
COc1ccc(C)cc1NC(=O)CN1CCN(c2ccccc2F)CC1 | -25% | 1% | 0% | ? | ? | 13µM*
COc1ccc(N(CC(=O)N2CCN(c3ccccc3F)CC2)S(=O)(=O)c2c(C)noc2C)cc1 | -5% | 2% | -9% | 23% | ? | ?
CCOCc1nc(C2CCCN(C(=O)c3ccc(C)c(F)c3)C2)no1 (centres undefined) | 25% | nt | nt | nt | nt | nt
CN(Cc1cccs1)C(=O)c1cc2ccccc2[nH]1 | 25% | nt | nt | nt | nt | nt
COC(=O)c1ccc(NS(=O)(=O)c2c(C)cc(C)cc2C)cc1 | -9% | nt | nt | nt | nt | nt
CCOCCCNC(=O)CC1CC2CCC1C2 (centres undefined) | 17% | nt | nt | nt | nt | nt
COc1ccccc1-c1cc(C(F)(F)F)nc(S(=O)(=O)CCCC(=O)Nc2ccc(F)c(Cl)c2)n1 | -17% | nt | nt | nt | -23% | ?
Cc1cc(C(=O)O)ccc1NS(=O)(=O)c1ccc(S(=O)(=O)N2CCCCC2)cc1 | 35% | nt | nt | nt | nt | nt
Cc1ccccc1Cc1c(C)nc2nc(SCC(=O)NCCc3ccc(Cl)cc3)nn2c1C | -7% | nt | nt | nt | 16µM* | ?
